Reference: PubChem BioAssay (Tox21)
Records with an inconclusive call do not appear. Active and inactive are the calls of the source. Unless noted, calls come from the whole dose curve; as a rule, active = well fitted curve in the direction sought with a large enough effect in the repeat runs; inconclusive = weak or mixed curves; inactive = no such curve, though single readings can be large; an effect the other way counts as inactive or inconclusive.

Assays:
[1] = Human pregnane X receptor (PXR) small molecule agonists, qHTS cell viability counter screen (AID 1346977); note: nearly all actives have a fitted effect of over 50% in size
Procedure, shortened: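 Same-well viability read: CellTiter-Fluor added after 23 hr compound exposure, fluorescence measured 1 hr later. Cells were PXR-Luc HepG2 seeded at 2,000/well in 5% charcoal-stripped FBS medium, rested 5 hr before dosing at 37 C.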

[2] = Caspase-3/7 induction in HepG2 cells by small molecules, qHTS assay (AID 1346978); note: nearly all actives have a fitted effect of over 15% in size
Procedure, shortened: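 Wild-type HepG2 cells, 2,000/well, settled 5 hr at 37 C and 5% CO2, then compound-treated for 17 hr; caspase-3/7 activity read by luminescent Caspase-Glo 3/7 after 30 min at room temperature.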

[3] = Caspase-3/7 induction in CHO-K1 cells by small molecules, qHTS cell viability counter screen (AID 1346979); note: nearly all actives have a fitted effect of over 35% in size
Procedure, shortened: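 Cytotoxicity counter screen: CellTiter-Fluor added to compound-treated wild-type CHO-K1 cells at 16 h (37C, 5% CO2), fluorescence measured 1 h later; same wells as caspase-3/7 measurement.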

[4] = Caspase-3/7 induction in CHO-K1 cells by small molecules, qHTS assay (AID 1346980); note: nearly all actives have a fitted effect of over 15% in size
Procedure, shortened: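 Wild-type CHO-K1 cells exposed to compounds for 17hr at 37 C, 5% CO2. Caspase-3/7 activity then measured by Caspase-Glo 3/7 luminescence after 30min at room temperature.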

[5] = Caspase-3/7 induction in HepG2 cells by small molecules, qHTS cell viability counter screen (AID 1346981); note: series mostly up to about 92 µM; nearly all actives have a fitted effect of over 30% in size
Procedure, shortened: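 Viability determined by CellTiter-Fluor fluorescence in HepG2 wells also used for the luminescent Caspase-Glo 3/7 read. Compounds were present for 16 hr at 37 C, 5% CO2 before reagent addition.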

[6] = target: Nuclear receptor subfamily 1 group I member 2 (Homo sapiens) (UniProt O75469); assay: Human pregnane X receptor (PXR) small molecule agonists, qHTS assay (AID 1346982); note: nearly all actives have a fitted effect of over 35% in size; note: potency is the fitted concentration of half-maximal effect
Procedure, shortened: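 Compound-induced hPXR transactivation of a CYP3A4 luciferase reporter was scored in HepG2 PXR-Luc cells over 24 hr at 37 C, 5% CO2, by luminescence.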

[7] = target: Acetylcholinesterase (Homo sapiens) (UniProt P22303); assay: Acetylcholinesterase (AChE) small molecule antagonists: enzyme-based qHTS assay (AID 1347397; calls by dose curve; note: nearly all actives have a fitted effect of over 55% in size; note: potency is the fitted concentration of half-maximal effect); conditions: Potency: AChE enzyme activity inhibition
Procedure, shortened: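 Enzyme inhibition was scored from DTNB-detected thiocholine formed by recombinant human AChE acting on acetylthiocholine. The 30 min compound preincubation and 10 min substrate reaction were both run at room temperature, with DMSO as vehicle control.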

[8] = target: Acetylcholinesterase (Homo sapiens) (UniProt P22303); assay: Acetylcholinesterase (AChE) small molecule antagonists: fluorescence cell-based qHTS assay (AID 1347398; calls by dose curve; note: nearly all actives have a fitted effect of over 50% in size; note: potency is the fitted concentration of half-maximal effect); conditions: Potency: AChE activity
Procedure, shortened: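 Endogenous acetylcholinesterase of SH-SY5Y neuroblastoma cells is measured in situ. After overnight attachment and 30 min compound exposure, cells receive acetylthiocholine and Thiolite Green; fluorescence is read after 40 min at room temperature.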

[9] = target: Acetylcholinesterase (Homo sapiens) (UniProt P22303); assay: Acetylcholinesterase (AChE) small molecule antagonists: enzyme-based qHTS assay with human liver microsomes (AID 1347399; calls by dose curve; note: nearly all actives have a fitted effect of over 60% in size; note: potency is the fitted concentration of half-maximal effect); conditions: Potency: qHTS inhibition
Procedure, shortened: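 Recombinant human AChE (50 mU/mL in the enzyme mix) and human liver microsomes (0.25 mg/mL final) were preincubated with compound and NADPH (0.25 mg/mL final) for 30 min at 37 C. Acetylthiocholine/DTNB was then added; thiocholine was read colorimetrically after 10 min at room temperature.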

[10] = target: Cytochrome P450 2D6 (Homo sapiens) (UniProt P10635); assay: Cytochrome P450 Family 2 Subfamily D Member 6 (CYP2D6) small molecule antagonists: luciferase reporter qHTS assay (AID 1671196); note: nearly all actives have a fitted effect of over 50% in size; note: potency is the fitted concentration of half-maximal effect; for activity change, negative = inhibition: series mostly up to about 120 µM
Procedure, shortened: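 Each well received CYP2D6 with its proluciferin substrate and chemical, sat 10 min, then got NADPH regeneration solution for 1 h at room temperature. Luminescence in RLU served as the activity measure.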

[11] = target: Cytochrome P450 2C9 (Homo sapiens) (UniProt P11712); assay: Cytochrome P450 Family 2 Subfamily C Member 9 (CYP2C9) small molecule antagonists: luciferase reporter qHTS assay (AID 1671198); note: nearly all actives have a fitted effect of over 50% in size; note: potency is the fitted concentration of half-maximal effect; for activity change, negative = inhibition: series mostly up to about 120 µM
Procedure, shortened: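 P450-Glo proluciferin substrate with CYP2C9 enzyme; 10 min RT preincubation, then NADPH regeneration 1 h at 37C; luciferin detection reagent 20 min RT, luminescence in relative luminescence units.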

[12] = target: Cytochrome P450 1A2 (Homo sapiens) (UniProt P05177); assay: Cytochrome P450 Family 1 Subfamily A Member 2 (CYP1A2) small molecule antagonists: luciferase reporter qHTS assay (AID 1671199); note: nearly all actives have a fitted effect of over 50% in size; note: potency is the fitted concentration of half-maximal effect; for activity change, negative = inhibition: series mostly up to about 120 µM
Procedure, shortened: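 Enzymatic CYP1A2 assay, human, luminescent: 10 min compound–enzyme–substrate preincubation, 1 h NADPH-dependent turnover, 20 min detection step, room temperature throughout. Reduced light indicates lower CYP1A2 activity.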

[13] = target: Voltage-gated inwardly rectifying potassium channel KCNH2 (Homo sapiens) (UniProt Q12809); assay: Human Ether-a-go-go-Related Gene (hERG) channel small molecule antagonists: fluorescence cell-based qHTS assay (AID 1671200)
Procedure, shortened: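 Thallium flux as potassium surrogate: FluxOR II dye loaded 1 h at room temperature into hERG-expressing U2OS cells, then stimulus buffer added after 10 min. Kinetic 480 nm excitation/540 nm emission read, 2 min.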

[14] = target: Cytochrome P450 3A4 (Homo sapiens) (UniProt P08684); assay: Cytochrome P450 Family 3 Subfamily A Member 4 (CYP3A4) small molecule antagonists: luciferase reporter qHTS assay (AID 1671201); note: nearly all actives have a fitted effect of over 50% in size; note: potency is the fitted concentration of half-maximal effect; for activity change, negative = inhibition: series mostly up to about 120 µM
Procedure, shortened: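 Recombinant human CYP3A4 converts a proluciferin substrate to luciferin over 1 h at room temperature after NADPH regeneration solution is added (compound preincubated 10 min); detection reagent stops reaction, luminescence read 20 min later as relative units.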

[15] = target: Cytochrome P450 2C19 (Homo sapiens) (UniProt P33261); assay: Cytochrome P450 Family 2 Subfamily C Member 19 (CYP2C19) small molecule antagonists: luciferase reporter qHTS assay (AID 1671197); note: nearly all actives have a fitted effect of over 65% in size; note: potency is the fitted concentration of half-maximal effect; for activity change, negative = inhibition: series mostly up to about 120 µM
Procedure, shortened: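 Light output is proportional to CYP2C19 activity: proluciferin substrate is converted to luciferin, then detected by a luciferin detection reagent that also stops the 1 h, 37C NADPH-driven reaction. Ketoconazole serves as positive control.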

[16] = target: Nuclear receptor subfamily 1 group I member 2 (Rattus norvegicus) (UniProt Q9R1A7); assay: Rat pregnane X receptor (rPXR) activation by small molecules, qHTS assay (AID 1346983); conditions: rPXR luciferase reporter cells, One-Glo luminescence, 24 h; max activation: active compounds read high; note: nearly all actives have a fitted effect of over 20% in size; note: potency is the fitted concentration of half-maximal effect
Procedure, shortened: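 Cell-based rPXR activation assay: rPXR cells, 2,000 per well, rested 5hr at 37 C, then exposed to compounds in DMSO for 24 hr at 37 C. Luciferase activity read by One-Glo luminescence after 30 min at room temperature.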

[17] = target: Nuclear receptor subfamily 1 group I member 2 (Homo sapiens) (UniProt O75469); assay: CYP3A4 induction through human pregnane X receptor (PXR) by small molecules, qHTS assay (AID 1346984); note: nearly all actives have a fitted effect of over 40% in size
Procedure, shortened: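 Readings come from a luciferase reporter: DPX-2 cells, which are HepG2 cotransfected with PXR and a CYP3A4-promoter construct, were exposed to test compounds for 24 h at 37C before One-Glo detection.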

[18] = target: Nuclear receptor subfamily 1 group I member 2 (Homo sapiens) (UniProt O75469); assay: Human pregnane X receptor (PXR) activation by small molecules, qHTS assay (AID 1346985); note: nearly all actives have a fitted effect of over 40% in size
Procedure, shortened: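 DPX-2 cells (HepG2 co-transfected with a PXR response element and a CYP3A4-promoter luciferase construct) were seeded at 2,000 per well, rested 5 hr at 37C, then exposed to DMSO-dissolved compounds for 24 hr. Activation was read as luciferase luminescence.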

[19] = target: Acetylcholinesterase (Homo sapiens) (UniProt P22303); assay: Acetylcholinesterase (AChE) small molecule antagonists: colormetric cell-based qHTS assay (AID 1347395; calls by dose curve; note: nearly all actives have a fitted effect of over 30% in size; note: potency is the fitted concentration of half-maximal effect)
Procedure, shortened: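 Colorimetric readout: DTNB quantifies thiocholine from acetylthiocholine hydrolysed by endogenous AChE of SH-SY5Y cells (2,000/well, plated overnight). Compound pretreatment 30 min, substrate incubation 90 min, both 37 C.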
% is set by controls: 0 for no effect and ±100 for the full control effect.

Chain of Cytochrome P450 2C19 (Homo sapiens) (P33261 whole entry, looked up): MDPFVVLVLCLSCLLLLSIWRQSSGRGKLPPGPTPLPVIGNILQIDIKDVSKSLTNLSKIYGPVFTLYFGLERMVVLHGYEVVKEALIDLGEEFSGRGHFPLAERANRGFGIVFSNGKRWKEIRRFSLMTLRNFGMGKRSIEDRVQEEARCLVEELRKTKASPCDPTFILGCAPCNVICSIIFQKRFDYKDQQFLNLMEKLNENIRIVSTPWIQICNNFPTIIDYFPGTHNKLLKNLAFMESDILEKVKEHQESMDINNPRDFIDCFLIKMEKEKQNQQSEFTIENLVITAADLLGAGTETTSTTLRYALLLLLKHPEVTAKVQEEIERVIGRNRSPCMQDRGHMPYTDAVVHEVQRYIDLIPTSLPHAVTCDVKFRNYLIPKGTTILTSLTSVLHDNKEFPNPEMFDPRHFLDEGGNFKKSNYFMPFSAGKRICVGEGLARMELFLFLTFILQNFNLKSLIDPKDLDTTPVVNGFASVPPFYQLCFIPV
Chain of Acetylcholinesterase (Homo sapiens) (P22303 whole entry, looked up): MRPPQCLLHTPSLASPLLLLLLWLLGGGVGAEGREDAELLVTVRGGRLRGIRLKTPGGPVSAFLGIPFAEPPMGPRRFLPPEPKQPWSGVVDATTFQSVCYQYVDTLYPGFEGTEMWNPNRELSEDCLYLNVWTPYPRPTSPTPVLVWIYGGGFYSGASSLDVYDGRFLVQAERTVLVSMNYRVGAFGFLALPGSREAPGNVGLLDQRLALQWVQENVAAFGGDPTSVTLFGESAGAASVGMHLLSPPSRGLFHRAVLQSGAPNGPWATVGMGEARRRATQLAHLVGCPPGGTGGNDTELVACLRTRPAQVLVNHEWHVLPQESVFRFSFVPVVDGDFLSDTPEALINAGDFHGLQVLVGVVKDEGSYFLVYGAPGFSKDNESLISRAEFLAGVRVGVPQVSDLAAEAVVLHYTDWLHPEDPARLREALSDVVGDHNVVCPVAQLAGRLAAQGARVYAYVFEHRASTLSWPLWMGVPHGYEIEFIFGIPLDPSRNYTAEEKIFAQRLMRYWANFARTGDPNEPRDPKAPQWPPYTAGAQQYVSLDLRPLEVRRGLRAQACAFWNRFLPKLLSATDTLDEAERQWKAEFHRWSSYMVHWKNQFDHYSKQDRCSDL
Chain of Voltage-gated inwardly rectifying potassium channel KCNH2 (Homo sapiens) (Q12809 whole entry, looked up): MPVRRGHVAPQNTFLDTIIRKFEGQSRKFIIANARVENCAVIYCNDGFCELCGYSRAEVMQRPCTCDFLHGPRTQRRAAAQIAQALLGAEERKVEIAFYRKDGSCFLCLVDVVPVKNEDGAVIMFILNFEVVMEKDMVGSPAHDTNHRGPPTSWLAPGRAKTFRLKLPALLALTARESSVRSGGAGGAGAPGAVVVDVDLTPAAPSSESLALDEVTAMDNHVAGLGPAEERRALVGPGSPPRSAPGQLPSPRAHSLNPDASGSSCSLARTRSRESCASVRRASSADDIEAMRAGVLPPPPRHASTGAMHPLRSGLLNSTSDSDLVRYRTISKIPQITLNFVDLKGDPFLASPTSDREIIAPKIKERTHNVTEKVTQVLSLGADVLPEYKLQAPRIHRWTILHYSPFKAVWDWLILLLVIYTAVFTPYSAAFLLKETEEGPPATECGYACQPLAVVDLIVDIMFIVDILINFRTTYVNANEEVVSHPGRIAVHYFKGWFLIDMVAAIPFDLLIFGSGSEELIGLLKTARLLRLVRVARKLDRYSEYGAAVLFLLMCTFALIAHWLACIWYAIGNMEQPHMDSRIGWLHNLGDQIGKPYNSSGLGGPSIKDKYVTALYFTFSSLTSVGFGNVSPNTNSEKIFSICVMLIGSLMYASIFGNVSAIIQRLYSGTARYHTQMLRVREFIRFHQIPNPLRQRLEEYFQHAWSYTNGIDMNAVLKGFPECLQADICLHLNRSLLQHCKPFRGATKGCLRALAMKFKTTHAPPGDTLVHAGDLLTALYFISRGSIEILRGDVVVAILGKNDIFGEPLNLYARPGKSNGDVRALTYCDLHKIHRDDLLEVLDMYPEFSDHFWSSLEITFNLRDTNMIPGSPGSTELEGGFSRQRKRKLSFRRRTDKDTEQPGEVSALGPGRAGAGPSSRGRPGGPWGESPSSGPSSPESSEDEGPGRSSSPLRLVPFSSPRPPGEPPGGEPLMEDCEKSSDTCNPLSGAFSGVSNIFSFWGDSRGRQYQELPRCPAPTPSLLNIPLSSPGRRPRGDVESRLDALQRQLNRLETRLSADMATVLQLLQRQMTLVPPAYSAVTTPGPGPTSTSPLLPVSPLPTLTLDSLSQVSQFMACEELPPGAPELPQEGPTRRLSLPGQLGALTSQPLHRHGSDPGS
Chain of Cytochrome P450 3A4 (Homo sapiens) (P08684 whole entry, looked up): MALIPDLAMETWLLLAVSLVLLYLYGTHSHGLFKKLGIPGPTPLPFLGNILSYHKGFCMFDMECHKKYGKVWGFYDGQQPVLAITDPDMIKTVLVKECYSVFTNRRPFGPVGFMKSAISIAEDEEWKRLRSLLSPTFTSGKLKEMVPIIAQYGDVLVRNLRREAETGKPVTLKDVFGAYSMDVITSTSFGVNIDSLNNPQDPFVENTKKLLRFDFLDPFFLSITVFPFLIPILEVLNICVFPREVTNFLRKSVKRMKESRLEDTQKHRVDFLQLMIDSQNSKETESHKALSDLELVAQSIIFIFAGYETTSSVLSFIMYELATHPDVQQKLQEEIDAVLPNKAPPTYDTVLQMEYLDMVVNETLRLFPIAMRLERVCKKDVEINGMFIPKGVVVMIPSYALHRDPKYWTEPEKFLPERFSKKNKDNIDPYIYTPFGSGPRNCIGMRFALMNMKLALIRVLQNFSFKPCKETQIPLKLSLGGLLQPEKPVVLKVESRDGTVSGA
Chain of Cytochrome P450 1A2 (Homo sapiens) (P05177 whole entry, looked up): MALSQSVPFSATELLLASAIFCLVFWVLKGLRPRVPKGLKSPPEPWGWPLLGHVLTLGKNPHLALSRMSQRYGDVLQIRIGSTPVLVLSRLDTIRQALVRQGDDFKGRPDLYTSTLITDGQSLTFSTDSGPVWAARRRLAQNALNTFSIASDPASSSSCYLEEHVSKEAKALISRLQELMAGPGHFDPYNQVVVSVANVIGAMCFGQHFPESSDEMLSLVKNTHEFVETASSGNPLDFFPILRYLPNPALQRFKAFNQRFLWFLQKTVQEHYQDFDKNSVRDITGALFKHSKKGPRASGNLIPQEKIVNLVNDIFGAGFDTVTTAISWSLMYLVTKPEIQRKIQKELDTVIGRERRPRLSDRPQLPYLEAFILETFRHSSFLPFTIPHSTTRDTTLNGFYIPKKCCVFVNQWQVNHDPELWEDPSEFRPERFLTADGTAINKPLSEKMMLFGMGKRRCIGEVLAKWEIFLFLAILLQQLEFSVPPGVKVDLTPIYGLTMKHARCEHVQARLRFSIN
Chain of Nuclear receptor subfamily 1 group I member 2 (Homo sapiens) (O75469 whole entry, looked up): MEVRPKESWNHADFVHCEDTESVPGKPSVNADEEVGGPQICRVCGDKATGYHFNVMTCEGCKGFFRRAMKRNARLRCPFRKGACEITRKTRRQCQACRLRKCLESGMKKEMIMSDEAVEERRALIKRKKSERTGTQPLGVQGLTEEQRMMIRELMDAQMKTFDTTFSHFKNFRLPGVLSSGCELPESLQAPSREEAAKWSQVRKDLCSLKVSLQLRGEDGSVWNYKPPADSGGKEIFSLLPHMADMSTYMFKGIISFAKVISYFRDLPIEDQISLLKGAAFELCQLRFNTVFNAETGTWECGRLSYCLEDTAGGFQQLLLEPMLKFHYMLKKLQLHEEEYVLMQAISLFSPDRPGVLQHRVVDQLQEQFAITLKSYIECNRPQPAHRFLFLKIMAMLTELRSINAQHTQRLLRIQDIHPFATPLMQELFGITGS
Chain of Cytochrome P450 2C9 (Homo sapiens) (P11712 whole entry, looked up): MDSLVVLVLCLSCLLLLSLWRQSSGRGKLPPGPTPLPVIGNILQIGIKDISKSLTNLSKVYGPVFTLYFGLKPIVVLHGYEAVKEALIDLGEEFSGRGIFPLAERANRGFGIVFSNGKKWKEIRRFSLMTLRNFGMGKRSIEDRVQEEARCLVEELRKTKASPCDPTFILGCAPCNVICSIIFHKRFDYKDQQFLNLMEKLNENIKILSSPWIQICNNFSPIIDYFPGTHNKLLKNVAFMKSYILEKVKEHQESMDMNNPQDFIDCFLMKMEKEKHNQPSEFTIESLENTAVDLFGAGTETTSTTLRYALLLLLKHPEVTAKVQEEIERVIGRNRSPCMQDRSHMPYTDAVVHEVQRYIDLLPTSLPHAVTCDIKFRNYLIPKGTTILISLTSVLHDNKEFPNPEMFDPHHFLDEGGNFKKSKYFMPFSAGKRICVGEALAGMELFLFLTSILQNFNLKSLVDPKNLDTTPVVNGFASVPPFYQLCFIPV
Chain of Cytochrome P450 2D6 (Homo sapiens) (P10635 whole entry, looked up): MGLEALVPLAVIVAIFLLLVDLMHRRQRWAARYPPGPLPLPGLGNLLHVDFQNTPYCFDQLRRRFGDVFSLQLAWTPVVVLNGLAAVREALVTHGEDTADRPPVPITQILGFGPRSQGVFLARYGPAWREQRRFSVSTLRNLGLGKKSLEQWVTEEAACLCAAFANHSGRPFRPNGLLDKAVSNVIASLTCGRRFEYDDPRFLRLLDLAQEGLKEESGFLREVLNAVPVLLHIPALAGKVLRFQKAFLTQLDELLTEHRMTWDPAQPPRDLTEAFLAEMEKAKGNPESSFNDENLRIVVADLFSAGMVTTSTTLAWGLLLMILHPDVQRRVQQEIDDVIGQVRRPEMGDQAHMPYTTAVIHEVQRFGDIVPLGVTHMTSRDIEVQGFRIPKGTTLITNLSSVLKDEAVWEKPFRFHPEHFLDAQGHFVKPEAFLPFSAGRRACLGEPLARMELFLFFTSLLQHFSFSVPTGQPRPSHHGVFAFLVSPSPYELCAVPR

COC(=O)c1ccccc1S(=O)(=O)NC(=O)Nc1nc(C)cc(C)n1
inactive: Potency [1] | Potency [2] | Potency [3] | Potency [4] | Potency [5] | Potency [6] | Potency [7] | Potency [8] | Potency [9] | Potency [10] | Potency [11] | Potency [12] | Potency [13] | Potency [14]

CCOP(=S)(OCC)Oc1nc(Cl)n(C(C)C)n1
inactive: Potency [1] | Potency [2] | Potency [3] | Potency [4] | Potency [5] | Potency [13]
active: Potency [6] 6.86 µM | Potency [15] 0.252 µM | Potency [11] 5.03 µM | Potency [12] 2.24 µM | Potency [14] 1.59 µM

O=C1c2ccccc2C(=O)c2ccccc21
inactive: activity change, negative = cytotoxicity [1] 8.57% [at 19 µM] | caspase activation [2] -0.684% [at 19 µM] | activity change, negative = cytotoxicity [3] 11.3% [at 19 µM] | caspase-3/7 activation [4] 2.01% [at 19 µM] | activity change, negative = cytotoxicity [5] 8.77% [at 19 µM] | max activation [16] 7.01% | Potency [17] | Potency [18] | activity, negative = inhibition [19] -0.352% [at 23.6 µM] | activity change, negative = inhibition [7] -0.378% [at 23.6 µM] | activity change, negative = inhibition [9] -1.34% [at 23.6 µM] | activity change, negative = inhibition [15] 10.7% [at 23.6 µM] | activity change, negative = inhibition [11] 2.12% [at 23.6 µM] | activity change, negative = inhibition [13] 3.3% [at 15.8 µM]

CCCCCCBr
inactive: Potency [1] | Potency [2] | Potency [3] | Potency [4] | Potency [5] | Potency [13]

CCOP(=O)(N=C1SCCS1)OCC
inactive: Potency [1] | Potency [2] | Potency [3] | Potency [4] | Potency [5] | Potency [6] | Potency [7] | Potency [9] | Potency [10] | Potency [11] | Potency [12] | Potency [13] | Potency [14]

O=C1CN2CCOC2(c2ccccc2Cl)c2cc(Cl)ccc2N1 (stereo not drawn)
inactive: Potency [1] | Potency [2] | Potency [3] | Potency [4] | Potency [5] | Potency [19] | Potency [7] | Potency [8] | Potency [9] | Potency [12] | Potency [13]
active: Potency [10] 8.71 µM

CCOP(=S)(OCC)SCSc1ccc(Cl)cc1
active: Potency [6] 10.9 µM | Potency [10] 11.2 µM | Potency [15] 0.502 µM | Potency [11] 1 µM | Potency [12] 8.94 µM
inactive: Potency [1] | Potency [2] | Potency [3] | Potency [4] | Potency [5] | Potency [7] | Potency [8] | Potency [9] | Potency [13]

COc1ccc(C(=O)N2CCCC2=O)cc1
inactive: Potency [1] | Potency [2] | Potency [3] | Potency [4] | Potency [5] | Potency [13]

CC(=O)[C@H]1CC[C@H]2[C@@H]3CC[C@H]4C[C@H](O)CC[C@]4(C)[C@H]3C(=O)C[C@]12C
active: Potency [16] 11.2 µM
inactive: Potency [1] | Potency [2] | Potency [3] | Potency [4] | Potency [5] | Potency [18] | Potency [19] | Potency [7] | Potency [8] | Potency [9]

CNC(=O)Oc1ccc(N(C)C)c(C)c1
active: Potency [19] 5.64 µM | Potency [7] 6.33 µM | Potency [8] 2.24 µM | Potency [9] 39.9 µM
inactive: Potency [1] | Potency [2] | Potency [3] | Potency [4] | Potency [5] | Potency [11] | Potency [13] | Potency [14]
